Screens: PubChem BioAssay, National Center for Advancing Translational Sciences (NCATS)
This is one part of a sample in which hits are shown more often than they occur.
LmPK inhibitor: qHTS Assay for Inhibitors of Leishmania Mexicana Pyruvate Kinase (LmPK); purified LmPK, Kinase-Glo ATP luminescence, 1 h; 0.37% of 290,000 active; Q27686; Potency, µM (top dose mostly 57.5 µM), for the others: top-dose activity change, negative = inhibition, usual class: inhibitors; active = well fitted curve in the direction sought with a large enough effect; inconclusive = small, poorly fitted or top-dose-only effect, or another doubt; inactive = no such curve, though single readings can be large; an effect the other way counts as inactive or inconclusive; also: potency is read from the fitted curve at half-maximal effect; % is scaled to controls: 0 for no effect and ±100 for the full control effect
Target sequence (Q27686 whole entry, looked up): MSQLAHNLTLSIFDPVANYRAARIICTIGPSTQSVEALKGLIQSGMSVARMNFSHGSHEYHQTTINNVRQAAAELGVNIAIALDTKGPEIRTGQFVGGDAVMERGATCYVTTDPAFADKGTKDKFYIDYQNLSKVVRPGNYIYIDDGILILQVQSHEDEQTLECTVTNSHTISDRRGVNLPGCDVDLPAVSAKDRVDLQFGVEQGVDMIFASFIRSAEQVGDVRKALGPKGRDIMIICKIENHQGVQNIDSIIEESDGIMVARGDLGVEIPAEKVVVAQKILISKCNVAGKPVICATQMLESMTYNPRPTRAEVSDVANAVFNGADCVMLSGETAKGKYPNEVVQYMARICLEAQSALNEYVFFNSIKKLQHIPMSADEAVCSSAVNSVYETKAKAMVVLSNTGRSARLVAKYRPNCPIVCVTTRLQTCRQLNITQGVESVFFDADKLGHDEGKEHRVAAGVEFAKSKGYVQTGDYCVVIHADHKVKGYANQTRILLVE
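qHTS format; LmPK 0.1 nM; substrates PEP 0.5 mM and ADP 0.1 mM. One-hour room-temperature incubation, then coupled luciferase luminescence; 0.5 nM enzyme wells mark activation.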
Shiga toxin inh: A qHTS for Small Molecule Inhibitors of Shiga Toxin; Vero cells, Shiga toxin protein synthesis inhibition reporter; inhibition, % at 38.7 µM; 9.2% of 290,000 active; AID 2315, 2010; in the data active = inhibition mostly above about 28%, no sharp cut-off; inactive = mostly below about 43%; also: 0% is about no effect
Cycloheximide cs: Cycloheximide Counterscreen for Small Molecule Inhibitors of Shiga Toxin | max response, % | AID 2314, 2010 | 12% of 300,000 active | cell reporter, cycloheximide protein synthesis inhibition counterscreen; in the data active = max response mostly above about 13%, no sharp cut-off; inactive = mostly below about 14%; also: read at 38.3 µM for the half of the compounds with a filed dose; 0% is about no effect
NS1 inh: qHTS Assay for Inhibitors of Influenza NS1 Protein Function; Potency, µM (titrated, usually from 46.1 µM), without a hit: at the highest dose activity, positive = more growth; AID 2326, 2010; 0.4% of 270,000 active; also: potency is read from the fitted curve at half-maximal effect; actives are rising curves; nearly all actives have a fitted effect of over 50% in size
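S. cerevisiae expressing influenza A NS1, grown in glucose, washed, then diluted 1:100 into pH 6.0 -URA galactose medium with 23 nl compound. Growth recovery read as OD600; NS1-free strain serves as control.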
SARS PLP yeast: qHTS of Yeast-based Assay for SARS-CoV PLP; S. cerevisiae expressing SARS-CoV PLpro, growth rescue; Potency, µM (doses to about 32.9 µM), inactives show at the top dose activity, positive = growth rescue, actives largely listed as activators; 0.19% of 330,000 active; AID 485353, 2010; also: potency is read from the fitted curve at half-maximal effect; 0% is about no effect; nearly all actives have a fitted effect of over 55% in size
TbPYK inhibitor: qHTS of Trypanosoma Brucei Inhibitors. pyruvate kinase (Trypanosoma brucei), Q57TT1. TbPYK enzyme, Kinase-Glo Plus ATP luminescence, 45 min. Potency, µM (highest dose often 76.8 µM), without a hit: top-dose activity, negative = inhibition, hits mostly inhibitors. 0.12% of 410,000 active. AID 624173, 2012; active = well fitted curve in the direction sought with a large enough effect; inconclusive = small, poorly fitted or top-dose-only effect, or another doubt; inactive = no such curve, though single readings can be large; an effect the other way counts as inactive or inconclusive; also: potency is read from the fitted curve at half-maximal effect; % is scaled to controls: 0 for no effect and ±100 for the full control effect; nearly all actives have a fitted effect of over 50% in size
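T. brucei PYK with substrate was exposed to pin-transferred compounds across a concentration series, then started with 130 uM ADP (final). After 45 min at room temperature, Kinase-Glo Plus luminescence was read, normalized and curve-fitted.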
Numbers without * were called inactive; ? = inconclusive; · = no result shown. Unless noted, calls follow the shape of the full dose curve.

SMILES	LmPK inhibitor	Shiga toxin inh	Cycloheximide cs	NS1 inh	SARS PLP yeast	TbPYK inhibitor
COc1ccc(CNC(=O)/C=C/c2ccc(OCCCF)cc2)cc1	-3.0%	59.6	14.2	-19.7%	0.6%	-3.1%
CCOC(=O)c1ccc(NC(=O)c2ccccc2C)cc1	-13.0%	86.1*	52.8*	-46.3%	-29.5%	-12.7%
O=C1CSC(c2ccc(F)cc2)N1c1c(F)cccc1F (stereo not drawn)	-7.1%	21.9	20.6*	2.2%	0.8%	2.8%
O=C(CCC1N=C2c3ccccc3N=C(SCc3ccc(Cl)cc3)N2C1=O)NCc1ccco1 (stereo not drawn)	2.6%	43.5	18.3	6.6%	3.1%	2.5%
COc1ccc(N2CCN(c3ncccn3)CC2)cc1	-7.9%	152.5*	24.5*	-4.1%	6.6%	4.5%
COc1ccc(CCn2c(=O)[nH]c3cc(C(=O)NCCc4ccccc4)ccc3c2=O)cc1OC	-0.4%	25.3*	25.1*	-15.2%	-4.5%	·
COC(=O)c1ccc(CSc2nnc(Nc3ccccc3OC)s2)o1	-1.9%	-8.9	13.7	-62.6%	-2.7%	4.9%
Cc1cccc2nc(Cn3c(=O)n(-c4ccccc4)c(=O)c4c5c(sc43)CCC5)cc(=O)n12	·	·	·	·	·	1.6%
Cc1ccc2nc(N3CCOCC3)c(C=O)cc2c1	-0.1%	35.6	25.7*	-30.3%	-5.7%	1.5%
COc1ccccc1C(=O)NC(=O)Nc1cccc(Cl)c1	-11.1%	130.1*	48.9*	-2.1%	-2.8%	11.0%
Fc1ccc(OCc2nn3cnnc3s2)cc1	-12.1%	-6.4	-2.4	4.7%	1.9%	-4.4%
O=[N+]([O-])c1ccccc1N/N=C/c1c[nH]c2ccccc12	-21.8%	87.7*	67.5*	-3.0%	-2.6%	-14.8%
CCOC(=O)c1ccc(NC(=O)COC)cc1	-1.7%	35.5*	11.2*	-26.4%	-6.0%	1.2%
CCOc1ccc2c(c1)c(N=Nc1cccc(C(=O)O)c1)c(O)n2C	-1.2%	62.4*	57.7*	6.0%	0.7%	-12.4%
Cc1ccc(C2CCN(C(=S)NC3CCCCC3)C2)cc1 (stereo not drawn)	5.8%	70.2*	19.8*	·	-0.9%	-6.5%
CC(C)C1C(=O)N(S(C)(=O)=O)[C@H]2CCN(C(=O)/C=C/CN3CCCCC3)[C@@H]12 (stereo partly drawn)	·	-5.6	4.4	·	·	·
Cc1nn(CC2CC2)c(=O)n1-c1ccccc1F	7.2%	19.8	1.9	·	-2.2%	3.5%
O=S(=O)(c1ccccc1F)N1CCN(CCOc2ccccc2)CC1	·	·	·	·	0.7%	-0.2%
COC(=O)CN1C(=O)CSc2ccc(S(=O)(=O)Nc3c(C)cc(C)cc3C)cc21	·	·	·	·	·	5.0%
Cc1ccc(C(C(=O)NCc2ccco2)N(C(=O)CNC(=O)c2cccs2)c2c(C)cc(C)cc2C)cc1 (stereo not drawn)	4.3%	34.8	29.0*	-0.4%	2.0%	-3.1%
CCOC(=O)Cc1nc2cc(Cl)ccc2o1	0.3%	-5.8	-0.9	2.0%	-0.8%	-4.0%
Cc1ccc(C)c(OCCCN2CCNCC2)c1	0.2%	-3.4	-4.2	7.0%	-3.5%	13.9%
CCCn1c(/C=C/c2ccccc2)nc2ccccc21	?	106.2*	26.1*	-84.7%	-11.5%	-8.8%
O=C1CN(C(=O)COC(=O)CCC(=O)c2ccc3c(c2)OCCO3)c2ccccc2N1	-1.8%	34.5	19.2*	-13.4%	1.6%	1.0%
COc1ccc(-c2nsc3c(N4CCN(S(=O)(=O)c5ccccc5)CC4)ncnc23)cc1	8.9%	2.0	-3.1	-4.5%	2.8%	·
SMILES	LmPK inhibitor	Shiga toxin inh	Cycloheximide cs	NS1 inh	SARS PLP yeast	TbPYK inhibitor
C=CCOC(=O)Cn1cnc2c(sc3nc(C)cc(C)c32)c1=O	-2.3%	71.9*	46.4*	6.3%	2.4%	-11.6%
CCN1/C(=C\C=C(C(C)=O)C(C)=O)Sc2ccccc21	0.5%	16.4	18.9*	·	0.9%	-6.1%
CCC(=O)OC1(C(C)=O)CCC2C3CCC4=CC(=O)CCC4(C)C3CCC21C (stereo not drawn)	·	·	·	·	·	5.7%
COc1ccc2c(Sc3ccccc3)c(C(=O)NCC(C)c3ccccc3)[nH]c2c1 (stereo not drawn)	·	·	·	·	·	2.9%
Cc1ccc(C(=O)OCC(=O)NCCC2=CCCCC2)cc1N	-2.9%	-12.6	6.1	7.3%	1.8%	-4.0%
O=C(CNS(=O)(=O)c1cccc(Cl)c1)Nc1ccc(-c2nc3ccccc3s2)cc1	-2.1%	42.9*	33.5*	6.2%	0.9%	-4.0%
CCc1ccc(S(=O)(=O)Nc2cc(SCC(=O)O)c(O)c3ccccc23)cc1	?	29.7*	8.8	-9.6%	-6.4%	?
c1ccc(OCc2nc3ccccc3s2)cc1	?	67.8*	61.3*	-11.2%	-0.3%	-6.5%
O=C1[C@H](Cc2ccccc2)NCC=CC[C@H](c2ccco2)N1Cc1ccccc1	·	·	·	·	·	-5.7%
Cc1ccc(NC(=O)c2cc(-c3ccc4c(c3)OCO4)on2)cc1	-7.2%	23.2	7.8	-3.2%	-3.7%	8.8%
O=C(NCCCNC(=O)c1cc(Cl)ccc1Cl)c1ccco1	-1.9%	-9.6	-3.8	4.0%	1.8%	2.9%
Brc1ccc(/C=N/Nc2ccc3ccccc3n2)cc1	-5.7%	120.4*	55.1*	-11.1%	-7.9%	1.0%
O=C(Nc1ccccc1)Nc1ccncc1	-18.3%	57.3*	14.7	·	0.2%	1.1%
N#Cc1cc2c(nc1SCc1nc3ccccc3[nH]1)CCC2	-18.4%	22.4	43.8*	-119.5%	-31.5%	·
COc1ccc(NC(=O)C2CC(c3cccc(Br)c3)=NO2)cc1OC (stereo not drawn)	-0.8%	·	-1.2	-1.5%	1.6%	-10.2%
Cc1ccc(/C=C2\SC(N3CCCCC3)=NC2=O)cc1	-0.9%	72.8*	42.4*	1.5%	-10.2%	-3.9%
CC(O)(c1ccc(Cl)cc1)c1ccc(Cl)cc1	·	7.3	2.8	·	·	·
CN(C)c1ccc(C(=S)N2CCN(c3ccccc3)CC2)cc1	1.7%	47.3	25.0*	-15.0%	8.1%	-2.7%
O=C(NCC1CC1)Nc1ccc(Cl)cc1	-5.0%	70.4*	32.0*	-3.3%	-3.8%	4.9%
NS(=O)(=O)c1ccc(NC(=O)Nc2ccc(Cl)cc2)cc1	-2.1%	71.1	14.6	-9.8%	-0.2%	3.6%
Clc1ccc(N=C2SCC3CCCCN23)cc1 (stereo not drawn)	-3.8%	76.6*	70.1*	-7.7%	-12.7%	3.2%
Cc1ccc(-c2cc(C(=O)N/N=C/c3ccccc3O)n[nH]2)o1	-3.1%	59.5*	33.8*	-35.6%	22.0%	-2.1%
CN(C(=O)c1ccno1)c1nnc(-c2ccccn2)s1	0.0%	21.5	2.7	-31.3%	-2.2%	-14.9%
Fc1cccc(Cl)c1CSc1nnc(CNc2ccccc2)o1	6.4%	19.9	17.2*	-37.3%	0.1%	-2.3%
NC(=O)C1=C[C@H](c2ccc3c(c2)OCO3)C[C@H](OCc2ccc(CO)cc2)O1	2.4%	49.2*	42.6*	2.7%	-0.1%	0.1%
